Rab9 prom act: Rab9 promoter activation | Huh7 Rab9 promoter-luciferase reporter, luminescence, 24 h | Potency, µM (doses to about 9.22 µM), for the others: at the highest dose activation, negative = inhibition, usual class: activators | hit rate 2.8% among 320,000; note: % of control where 0% means no effect; nearly all actives have a fitted effect of over 60% in size
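Huh7 cells stably carrying a Rab9 promoter-luciferase reporter, 1500 cells per well in OP-MEM I with 10% FBS, treated with compound 24 hours at 37C. Luciferase activity read by luminescence after 10 minutes with Amplite reagent.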
NPC1 promoter act: NPC1 promoter activation. Huh7 NPC1 promoter luciferase reporter, 24 h. Potency, µM (titrated, usually from 9.22 µM), without a hit: at the highest dose activation, usual class: activators. hit rate 2.4% among 320,000. AID 485313; note: % of control where 0% means no effect; nearly all actives have a fitted effect of over 60% in size
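Readout is luciferase luminescence, reflecting NPC1 promoter activation in stably transfected Huh7 cells after 24 h compound exposure at 37 °C in reduced-serum medium with 10% FBS.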
ELG1 genotoxic: genotoxicity induction in ELG1-luciferase HEK293T cells. HEK293T ELG1-luciferase reporter, luminescence, 16 h. Potency, µM (top dose mostly 46 µM), inactives show at the top dose activity change, positive = activation, usual class: activators. hit rate 1.3% among 330,000. AID 504466; note: % of control where 0% means no effect; nearly all actives have a fitted effect of over 60% in size
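Genotoxicity was scored as increased ELG1-luciferase reporter signal, measured by ONE-Glo luminescence (30 min, room temperature). Compound or vehicle exposure of the HEK293T reporter cells lasted 16 hr at 37°C.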
FLuc modulator: firefly luciferase modulation, counter-screen for miR-21 project. Potency, µM (highest dose often 57.5 µM), for inactives: at the top dose activity change, negative = inhibition, most hits filed as inhibitors. purified FLuc, Km substrates, luminescence inhibition. hit rate 6.9% among 360,000;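 note: plate controls were vehicle for no effect and reference inhibitor for full effect; nearly all actives have a fitted effect of over 55% in size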
Target sequence (P08659 whole entry, looked up): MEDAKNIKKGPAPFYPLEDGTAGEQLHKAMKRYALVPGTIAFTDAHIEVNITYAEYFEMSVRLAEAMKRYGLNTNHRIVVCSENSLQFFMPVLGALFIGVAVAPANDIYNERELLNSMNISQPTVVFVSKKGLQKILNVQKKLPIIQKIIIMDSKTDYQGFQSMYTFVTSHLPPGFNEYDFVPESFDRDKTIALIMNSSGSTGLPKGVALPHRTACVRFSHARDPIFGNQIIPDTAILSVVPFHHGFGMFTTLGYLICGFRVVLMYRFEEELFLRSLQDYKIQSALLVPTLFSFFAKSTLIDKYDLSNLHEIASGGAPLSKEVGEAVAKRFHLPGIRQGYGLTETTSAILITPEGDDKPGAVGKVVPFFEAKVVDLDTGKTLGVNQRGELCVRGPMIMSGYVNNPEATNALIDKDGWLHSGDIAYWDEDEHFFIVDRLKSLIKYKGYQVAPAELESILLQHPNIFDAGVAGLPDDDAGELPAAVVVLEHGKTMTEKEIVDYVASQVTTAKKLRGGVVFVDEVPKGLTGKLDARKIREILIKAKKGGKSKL
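Purified P. pyralis luciferase (10nM final) with 10uM D-luciferin and 10uM ATP (Km levels) in 50mM Tris acetate pH 7.5, 10mM Mg acetate, 0.01% Tween-20, 0.05% BSA; qHTS 6-point titration, ~60 µM downward; luminescence read.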
Luc counter: counter-screen: inhibitors of Kinase-Glo firefly luciferase | Q27757 | Kinase-Glo luciferase, ATP luminescence, 8 min | Potency, µM (top dose mostly 38.3 µM), inactives show top-dose activity change, negative = inhibition, usual class: inhibitors | hit rate 0.28% among 200,000; note: % is set by controls: 0 for no effect and ±100 for the full control effect; nearly all actives have a fitted effect of over 60% in size
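Light output from Kinase-Glo luciferase with luciferin and 10 uM ATP in 50 mM imidazole pH 7.2, KCl, MgCl2, Tween 20, BSA; compound pin-delivered, 8-min ambient incubation, then luminescence read.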
SMN2 splice enh: enhancers of SMN2 splice variant expression | HEK293 SMN2-luciferase splicing reporter, luminescence, 30-36 h | Potency, µM (top dose mostly 46.1 µM), without a hit: at the highest dose activity change, positive = activation, hits mostly activators | hit rate 2.8% among 210,000 | AID 1458; note: % of control where 0% means no effect; nearly all actives have a fitted effect of over 55% in size
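HEK293 cells carry an SMN2 […]–luciferase reporter in which exon 7 inclusion puts luciferase in frame. Cells were plated 10-12 h before compound addition, then incubated 30-36 h at 37C. ONE-Glo luminescence was read; sodium butyrate at 4.5 mM final served as control.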
* = called active by the depositor; u = inconclusive; x = not tested or not shown; ! = a repeat was not active; [ ] = dose if it differs, or a comment. Shown are actives, neighbours in structure and some others; about 7.5% of the full set was active somewhere. Calls come from the whole dose curve; as a rule, active = well fitted curve in the direction sought with a large enough effect; inconclusive = small, poorly fitted or top-dose-only effect, or another doubt; inactive = no such curve, though single readings can be large; an effect the other way counts as inactive or inconclusive. Potency is the fitted concentration of half-maximal effect.

SMILES	Rab9 prom act	NPC1 promoter act	ELG1 genotoxic	FLuc modulator	Luc counter	SMN2 splice enh
O=C(NCCCN1CCCC1=O)C(=O)Nc1cccc(F)c1	3.2µM*	u	u	17µM*	x	x
CCCCCCN1C=CC(=C2C(=O)c3ccccc3C2=O)C=C1	0.11µM*	u	0.18µM*	0.21µM*	8.9µM*	x
CC(=O)Nc1ccc2nc(NC(=O)C(Cl)(Cl)Cl)sc2c1	26%	25%	11%	15µM*	x	x
C#CCN1C=C(C(=O)OCC)C(C)N(Cc2ccccc2I)S1(=O)=O (stereo unspecified)	x	x	-2%	x	x	x
Cn1c(CSc2nc3ccccc3s2)n[nH]c1=S	2%	-3%	-8%	-13%	2%	18%
COc1ccc(NC(=O)c2[nH]nc3c2CSc2ccccc2-3)c(OC)c1	x	x	x	-1%	x	x
CC(C)c1nnc(NC(=O)c2ccc3ccccc3c2)s1	1µM*	1µM*	u	2.1µM*	x	x
Oc1ccc(-c2nnc(SCC3CCCCC3)o2)cc1	2.8µM*	3.2µM*	u	15µM*	12%	u
Cc1onc(-c2c(F)cccc2Cl)c1C(=O)N1CCCC1	1%	-1%	0%	2%	x	x
CCC(C)N1CC(O)=C(c2nc3ccccc3[nH]2)C1=N (stereo unspecified)	u	u	u	17µM*	2%	-6%
COc1ccc(OC)c(/C=N/NC(=O)c2cnccn2)c1	-6%	2%	0%	0%	x	x
COC(=O)c1ccc(N=Nc2ccccc2)cc1	u	14%	2%	5.4µM*	-5%	20%
Cc1nc(N)sc1-c1csc(Nc2cccc(C(=O)O)c2)n1	15%	17%	-7%	7.6µM*	x	x
O=C(Oc1ccc(/C=N/NC(=O)c2ccccc2O)cc1)c1ccccc1	-3%	2%	u	u	-2%	-2%
Cc1nc2ccc(S(=O)(=O)Nc3ccc(-c4nc5cccnc5s4)cc3)cc2s1	-3%	3%	11%	u	-1%	u
Cc1ccc(Nc2nc(N)c([N+](=O)[O-])c(NCc3ccco3)n2)cc1C	26%	u	9%	24µM*	-3%	u
Cc1cc(/C=N/Nc2ccc([N+](=O)[O-])cn2)c(C)n1-c1ccc(C(=O)O)cc1	0%	0%	11%	u	-1%	-9%
O=C(Nc1nnc(SCC(=O)N2CCCc3ccccc32)s1)c1ccccc1	u	u	12%	1.5µM*	0%	11µM*
COc1ccc(/C=N/NC(=O)c2cc3c(OC)ccc(OC)c3[nH]2)cc1O	-6%	-19%	-5%	11µM*	x	x
CC(C)(C)SCCNC(=O)c1ccccc1	3.2µM*	u	15%	u	-1%	30%
Cc1c(OCC(=O)Nc2cccnc2)ccc2c3c(c(=O)oc12)CCC3	28%	30%	13%	19µM*	x	x
CS(=O)(=O)N1CCC2(CC1)CN(c1cccc(-c3ccccc3)c1)C2	x	x	x	x	-4%	-38%
Cc1c(C(C)(C)C)sc(=NC(=O)c2ccccc2O)n1C	1µM*	2.8µM*	u	0.95µM*	x	x
CCc1oc2ccccc2c1C(=O)c1cc(Br)c(O)c(Br)c1	-5%	-1%	0%	15µM*!	13%	-9%
CC1CCCCC1NC(=O)c1ccc(-n2cncn2)cc1 (stereo unspecified)	x	x	4%	x	x	x
SMILES	Rab9 prom act	NPC1 promoter act	ELG1 genotoxic	FLuc modulator	Luc counter	SMN2 splice enh
COc1ccc(S(=O)(=O)N2CCOCC2)cc1NC(=O)c1cc2c(s1)CCCC2	11%	-4%	0%	-22%	-1%	-5%
COc1ccc([C@@H]2CC(=O)c3c(O)cc(O)cc3O2)cc1O	u	u	u	15µM*	0%	7%[20.6 µM]
CCOC(=O)/C=C/[C@H]1CCc2cccc(Cl)c2O1	5%	14%	1%	-23%	x	x
CC(=O)Cn1cnc2sc(-c3ccccc3)cc2c1=O	4.5µM*	3.2µM*	13µM*	9.5µM*	-4%	20µM*
Cc1onc(-c2ccccc2)c1C(=O)Nc1ncc([N+](=O)[O-])s1	-19%	-11%	-39%	-20%	x	x
Cc1cc(-c2ccc(Cl)cc2)n2nc(C)cc2n1	3%	-4%	-1%	-1%	x	x
O=C(N/N=C/c1ccccc1OCC(=O)N1CCCC1)C(=O)Nc1ccccc1F	-4%	1%	11%	9.5µM*	8.9µM*	12%
O=C(Nc1ccc2nn(-c3ccccc3)nc2c1)c1ccco1	3.5µM*	2.8µM*	u	u	0%	4µM*
CCCOc1ccc(N2C(=O)CC(SCCN)C2=O)cc1 (stereo unspecified)	2.2µM*	4µM*	u	12µM*	-8%	13µM*
NC(=O)/C=C\c1cn(-c2ccccc2)nc1-c1ccc2c(c1)OCCO2	-5%	-2%	-3%	-16%	2%	-8%
O=C(CNC(=S)NC(=O)c1ccco1)c1ccccc1	23%	u	16%	12µM*	-7%	2%
Cc1ccccc1NCCC(=O)Nc1ccc(Cl)cc1	17%	-5%	7%	u	x	x
Cc1cccc(/C(N)=N/OC(=O)c2ccc(Br)o2)c1	2%	22%	u	4.3µM*	-14%	u
COc1ccc(-c2cc(=O)oc3cc(OCC(=O)N(C)C)ccc23)cc1	-37%	-3%	2%	-1%	x	x
Cc1ccsc1/C=C/c1ccc2cccc(O)c2n1	3.5µM*	u	9.2µM*	2.7µM*	-22%	u
CCOc1ccc(OCCSc2nc3ccccc3[nH]2)cc1	2%	2%	8%	u	4%	-111%
CCCCNC(=O)c1cc2ccccc2s1	u	16%	0%	17µM*	0%	6%
COc1ccccc1C(=O)NCCC(=O)Nc1ccc(S(=O)(=O)N2CCC(C)CC2)cc1	-12%	-3%	-1%	-1%	x	x
CC1(C)Cc2nc3sc4c(SCC(=O)NCc5ccco5)ncnc4c3cc2CO1	u	-2%	2.1µM*	5.4µM*	-3%	u
COc1ccccc1CNC(=O)C(CCSC)NC(=O)c1cccc(S(=O)(=O)N2CCOCC2)c1 (stereo unspecified)	x	x	-1%	x	x	x
O=C(CSc1nnc(NC(=O)c2ccco2)s1)Nc1ccccc1	1%	13%	15%	21µM*	-3%	u
